# Where “and” joins values, the source holds several entries; their conditions need not be identical. Equal values may be shown once. Results filed as inconclusive are left out. Some structures have more than one record in an assay (separate samples or runs), and their calls can disagree. Calls of active or inactive are those of the source. Calls follow the shape of the dose curve; as a rule, active = well fitted curve in the direction sought with a large enough effect; inconclusive = small, poorly fitted or top-dose-only effect, or another doubt; inactive = no such curve, though single readings can be large; an effect the other way counts as inactive or inconclusive.
# Tests used:
# [1] = Viability qHTS for spleen associated tyrosine kinase inhibitor (SYKi) naive MV4-11 cells (AID 1963823); also: nearly all actives have a fitted effect of over 40% in size; also: potency is read from the fitted curve at half-maximal effect
# Method in brief: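 SYKi-naive MV4-11 AML cells, 500 per well, were exposed to library compounds for 72 hr at 37 C, 5% CO2. Viability was then read by CellTiter-Glo luminescence after 10 min at room temperature.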
# [2] = Quantitative highthroughput screen to assess conditional lethalithy of NOMO1 cells grown in RPMI1640 with untreated serum (RPMI+s) (AID 1963876); also: nearly all actives have a fitted effect of over 35% in size; also: potency is read from the fitted curve at half-maximal effect;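 as to Viability: 100% = DMSO wells and 0% = empty wells without cells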
# Method in brief: (§1)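 Each medium arm—HPLM with 10% dialyzed FBS, or RPMI1640 with 5 mM glucose and 10% untreated or dialyzed FBS—was screened against an 11-point, 3-fold compound titration for 48 h at 37 °C, with CellTiter-Glo luminescence as endpoint.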
# [3] = Quantitative highthroughput screen to assess conditional lethalithy of P12 Ichikawa cells grown in Human Plasma-Like Medium with dialyzed fetal bovine serum (HPLM+ds) (AID 1963879); conditions: Potency: viability; also: potency is read from the fitted curve at half-maximal effect; nearly all actives have a fitted effect of over 35% in size
# Method in brief: as §1
# [4] = Quantitative highthroughput screen to assess conditional lethalithy of P12 Ichikawa cells grown in RPMI1640 with dialyzed fetal bovine serum (RPMI+ds) (AID 1963880); conditions: Potency: P12-Ichikawa viability; also: nearly all actives have a fitted effect of over 35% in size; also: potency is read from the fitted curve at half-maximal effect;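 as to Viability: 100% = DMSO wells and 0% = empty wells on each plate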
# Method in brief: as §1
# [5] = Quantitative highthroughput screen to assess conditional lethalithy of SEM cells grown in RPMI1640 with unreated serum (RPMI+s) (AID 1963883); also: nearly all actives have a fitted effect of over 35% in size; also: potency is read from the fitted curve at half-maximal effect;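 as to Viability: 100% = DMSO wells and 0% = empty wells without cells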
# Method in brief: as §1
# [6] = Quantitative highthroughput screen to assess conditional lethalithy of SEM cells grown in RPMI1640 with dialyzed fetal bovine serum (RPMI+ds) (AID 1963884); also: nearly all actives have a fitted effect of over 35% in size; also: potency is read from the fitted curve at half-maximal effect;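 as to Viability: series mostly up to about 46 µM; 100% = DMSO control wells and 0% = empty wells without cells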
# Method in brief: as §1
# [7] = Cellular viability qHTS for adrenocortical cancer (ACC) cell line NCI-H295R (AID 1963990); also: nearly all actives have a fitted effect of over 60% in size; also: potency is read from the fitted curve at half-maximal effect
# Method in brief: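 Viability of NCI-H295R after 48 h of treatment (final up to 46 uM) measured through cellular ATP luminescence.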
# [8] = Viability qHTS for spleen associated tyrosine kinase inhibitor (SYKi) drug resistant MV4-11 cells (AID 1963824); also: nearly all actives have a fitted effect of over 35% in size; also: potency is read from the fitted curve at half-maximal effect
# Method in brief: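 CellTiter-Glo luminescence, read 10 min after reagent addition, reports viability after a 72 hr compound exposure. Cells are an MV4-11 line made resistant to SYK inhibition, seeded at 500 per well onto compound-containing plates.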
# [9] = Cellular viability qHTS for adrenocortical cancer (ACC) cell line SW-13 (AID 1963989); conditions: SW-13 ACC cells viability, CellTiter-Glo, 48 h; activity (max response): stronger effect = lower value; also: nearly all actives have a fitted effect of over 65% in size; also: potency is read from the fitted curve at half-maximal effect;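 as to activity (max response): cells grown in serum-free medium with ITS supplement; % is scaled to controls: 0 for no effect and ±100 for the full control effect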
# Method in brief: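 Here, serum-free SW-13 cultures were dosed up to 46 uM. Following 48 h, ATP-dependent luminescence (CellTiter-Glo) reported viable cells, and logistic modeling produced IC50 values.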
# [10] = Quantitative highthroughput screen to assess conditional lethalithy of P12 Ichikawa cells grown in RPMI1640 with untreated serum (RPMI+s) (AID 1963881); conditions: Potency: viability
# Method in brief: as §1
# [11] = Quantitative highthroughput screen to assess conditional lethalithy of SEM cells grown in Human Plasma-Like Medium with dialyzed fetal bovine serum (HPLM+ds) (AID 1963882)
# Method in brief: as §1
# [12] = Quantitative highthroughput screen to assess conditional lethalithy of NOMO1 cells grown in Human Plasma-Like Medium with dialyzed fetal bovine serum (HPLM+ds) (AID 1963878)
# Method in brief: as §1
smiles,measurement,setting,value
CCOc1ccccc1-n1c(C(C)N2CCN(C(=O)COc3ccc(Cl)cc3)CC2)nc2ccccc2c1=O (stereo not given),Potency,[1],920 nM (active) and 742 nM (active)
same,Potency,[2],1.32 µM (active)
same,Potency,[3],0.741 µM (active)
same,Potency,[4],1.05 µM (active)
same,Potency,[5],0.417 µM (active)
same,Potency,[6],0.588 µM (active)
same,Potency,[7],891 nM (active)
C/C=C(\C)C(=O)N[C@@H](c1ccccc1)[C@@H](O)C(=O)O[C@H]1C[C@@]2(O)[C@@H](OC(=O)c3ccccc3)[C@@H]3[C@]4(OC(C)=O)CO[C@@H]4C[C@H](O)[C@@]3(C)C(=O)[C@H](OC(C)=O)C(=C1C)C2(C)C,Potency,[1],0.0209 µM (active)
same,Potency,[8],23.5 nM (active)
same,Potency,[7],891 nM (active)
CC[N+]1(CCOC(=O)C(O)(c2ccccc2)c2ccccc2)CCCCC1,Potency,[1],inactive
same,Potency,[8],inactive
same,activity (max response),[9],4.14% (inactive)
same,Potency,[7],inactive
CCN(C(C)=O)c1cccc(-c2ccnc3c(C#N)cnn23)c1,Potency,[1],inactive
same,Potency,[8],inactive
same,activity (max response),[9],-7.67% (inactive)
same,Potency,[7],inactive
O=C(NCCCNc1nc(Nc2ccc(N3CCOCC3)cc2)ncc1C1CC1)C1CCC1,Potency,[1],0.118 µM (active)
same,Potency,[8],166 nM (active)
same,Potency,[7],inactive
C/C(=C\c1csc(C)n1)[C@@H]1C[C@@H]2O[C@]2(C)CCC[C@H](C)[C@H](O)[C@@H](C)C(=O)C(C)(C)[C@@H](O)CC(=O)O1,Potency,[1],0.0047 µM (active)
same,Potency,[8],4.7 nM (active)
same,Potency,[7],28.2 nM (active)
CC(=O)C1CCOC1=O (stereo not given),Potency,[1],inactive
same,Potency,[8],inactive
same,Potency,[7],inactive
C[C@]12CC[C@@H]3c4ccc(OC(=O)N(CCCl)CCCl)cc4CC[C@H]3[C@@H]1CC[C@@H]2OP(=O)(O)O,Potency,[1],inactive
same,Potency,[4],inactive
same,Potency,[10],inactive
same,Potency,[5],14.8 µM (active)
same,activity (max response),[9],-13.4% (inactive)
same,Potency,[7],inactive
C[C@@]12OC(=O)[C@]1([C@@H](O)[C@@H]1C=CCCC1)NC(=O)[C@@H]2CCCl,Potency,[1],0.0209 µM (active)
same,Potency,[8],23.5 nM (active)
same,Potency,[9],0.501 µM (active)
same,Potency,[7],398 nM (active)
Cc1ccc(S(=O)(=O)N[C@@H](CCCCN)C(=O)CCl)cc1,Potency,[1],inactive
same,Potency,[8],inactive
same,activity (max response),[9],15.2% (inactive)
same,Potency,[7],inactive
COc1cc(OC)c(OC)cc1C=O,Potency,[1],inactive
same,Potency,[11],inactive
same,Potency,[5],inactive
same,Potency,[6],inactive
same,activity (max response),[9],8.71% (inactive)
c1ccc2c(c1)Sc1ccccc1N2CC1CN2CCC1CC2 (stereo not given),Potency,[1],26.6 µM (active)
same,Potency,[8],26600 nM (active)
same,Potency,[7],16400 nM (active)
COc1ccc(Cc2nccc3cc(OC)c(OC)cc23)cc1OC,Potency,[1],6.68 µM (active) and 2.35 µM (active)
same,Potency,[8],7.5 µM (active) and 2.95 µM (active)
same,Potency,[7],inactive
NP(N)(=O)NC(=O)c1ccc(F)cc1,Potency,[1],inactive
same,Potency,[8],inactive
same,activity (max response),[9],6.62% (inactive)
same,Potency,[7],inactive
C/C(=C\c1csc(C)n1)[C@@H]1C[C@@H]2O[C@@H]2CCC[C@H](C)[C@H](O)[C@@H](C)C(=O)C(C)(C)[C@@H](O)CC(=O)O1,Potency,[1],0.0052 µM (active)
same,Potency,[8],5.8 nM (active)
same,Potency,[7],22.4 nM (active)
COc1ccc(C(=O)N2CCCC2=O)cc1,Potency,[1],inactive
same,Potency,[8],inactive
same,Potency,[7],inactive
O=C(N[C@@H](COc1ccc2[nH]c(=O)[nH]c2c1)c1ccccc1)c1cccn(Cc2ccc(F)c(F)c2)c1=O,Potency,[1],11.6 µM (active)
same,Potency,[3],5.26 µM (active)
COC12C(COC(N)=O)C3=C(C(=O)C(C)=C(N)C3=O)N1CC1C2N1C (stereo not given),Potency,[1],0.59 µM (active)
same,Potency,[8],833 nM (active)
same,Potency,[9],25.1 µM (active)
same,Potency,[7],15800 nM (active)
CC(C)[C@]12O[C@H]1[C@@H]1O[C@]13[C@]1(O[C@H]1C[C@H]1C4=C(CC[C@@]13C)C(=O)OC4)[C@@H]2O,Potency,[1],0.0166 µM (active)
same,Potency,[8],9.2 nM (active) and 16.6 nM (active)
same,Potency,[7],316 nM (active)
Clc1ccc(CCC(Cn2ccnc2)Sc2c(Cl)cccc2Cl)cc1 (stereo not given),Potency,[1],18.6 µM (active)
same,Potency,[8],11.9 µM (active) and 18.6 µM (active)
same,Potency,[7],20.6 µM (active) and 35.5 µM (active)
CO/C=C(/C(=O)OC)c1ccccc1Oc1cc(Oc2ccccc2C#N)ncn1,Potency,[1],13.7 µM (active)
same,Potency,[8],8630 nM (active)
same,Potency,[7],7940 nM (active)
COP(=S)(OC)Oc1ccc(SC)c(C)c1,Potency,[1],inactive
same,Potency,[8],inactive
same,activity (max response),[9],5.91% (inactive)
same,Potency,[7],inactive
CN1C(=O)CN=C(c2ccccc2)c2cc([N+](=O)[O-])ccc21,Potency,[1],inactive
same,Potency,[8],inactive
same,activity (max response),[9],6.26% (inactive)
same,Potency,[7],inactive
CC(C)(C)c1ccc(O)cc1,Potency,[1],inactive
same,Potency,[8],inactive
same,activity (max response),[9],9.89% (inactive)
same,Potency,[7],inactive
CCNC(=O)CC1N=C(c2ccc(Cl)cc2)c2cc(OC)ccc2-n2c(C)nnc21 (stereo not given),Potency,[1],14.8 µM (active) and inactive and 517 nM (active)
same,Potency,[2],inactive
same,Potency,[12],inactive
same,Potency,[6],23.5 µM (active)
same,activity (max response),[9],-19.5% (inactive)
same,Potency,[7],inactive
C[C@]12CC[C@H]3[C@@H](CC[C@@]45O[C@@H]4C(O)=C(C#N)C[C@]35C)[C@@H]1CC[C@@H]2O,Potency,[1],10.5 µM (active)
same,Potency,[8],6610 nM (active)
same,activity (max response),[9],-12.1% (inactive)
same,Potency,[7],28200 nM (active)
C[C@](O)(COc1ccc(C#N)cc1)C(=O)Nc1ccc(C#N)c(C(F)(F)F)c1,Potency,[1],18.6 µM (active)
same,Potency,[12],inactive
same,Potency,[9],22.4 µM (active)
same,Potency,[7],17800 nM (active)
CCO[C@H]1O[C@@H]2OC3(C)CC[C@H]4[C@H](C)CC[C@@H]([C@H]1C)[C@@]24OO3,Potency,[1],4.22 µM (active)
same,Potency,[8],2990 nM (active)
same,Potency,[7],inactive
C[C@]12CC[C@@H]3c4ccc(OC(=O)N(CCCl)CCCl)cc4CC[C@H]3[C@@H]1CC[C@@H]2O,Potency,[1],inactive
same,Potency,[8],inactive
same,Potency,[7],inactive
NC(=O)CS(=O)C(c1ccccc1)c1ccccc1 (stereo not given),Potency,[1],inactive
same,activity (max response),[9],12.6% (inactive)
same,Potency,[7],inactive
O=C(O)c1ccc2[nH]cc(CCCCN3CC=C(c4ccccc4)CC3)c2c1,Potency,[1],9.44 µM (active)
same,activity (max response),[9],-1.83% (inactive)
same,Potency,[7],inactive

# Reference: PubChem BioAssay (NCATS)
